# Source: ChEMBL document CHEMBL5308504, “Tm Shift (DSF) assay results for EUbOPEN Chemogenomics Library” (2023)
# What was measured:
# Conditions in all cases: Compound concentration 20.0 uM, Protein concentration 2.0 uM, Result type QC Liability
# [1] = target: Tyrosine-protein kinase ABL1 (Homo sapiens) (UniProt P00519)
# [2] = target: Cyclin-dependent kinase 2 (Homo sapiens) (UniProt P24941)
# [3] = target: Casein kinase I isoform delta (Homo sapiens) (UniProt P48730)
# [4] = target: Glycogen synthase kinase-3 beta (Homo sapiens) (UniProt P49841)
# [5] = target: Mitogen-activated protein kinase 1 (Homo sapiens) (UniProt P28482)
# [6] = target: T1, Aurora kinase A (Homo sapiens) (UniProt O14965)
# T1 sequence (whole entry): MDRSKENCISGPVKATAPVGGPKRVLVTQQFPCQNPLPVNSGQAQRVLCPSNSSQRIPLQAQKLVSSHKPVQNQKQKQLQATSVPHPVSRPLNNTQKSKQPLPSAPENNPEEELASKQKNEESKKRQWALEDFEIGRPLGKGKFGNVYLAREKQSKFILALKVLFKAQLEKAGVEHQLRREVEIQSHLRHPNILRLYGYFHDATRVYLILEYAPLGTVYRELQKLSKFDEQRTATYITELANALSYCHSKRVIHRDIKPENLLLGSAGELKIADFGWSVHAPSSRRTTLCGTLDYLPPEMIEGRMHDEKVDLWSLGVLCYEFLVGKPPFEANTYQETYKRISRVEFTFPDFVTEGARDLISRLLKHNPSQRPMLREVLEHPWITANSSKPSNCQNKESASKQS
# [7] = target: T2, Transcription intermediary factor 1-alpha (Homo sapiens) (UniProt O15164)
# T2 sequence (whole entry): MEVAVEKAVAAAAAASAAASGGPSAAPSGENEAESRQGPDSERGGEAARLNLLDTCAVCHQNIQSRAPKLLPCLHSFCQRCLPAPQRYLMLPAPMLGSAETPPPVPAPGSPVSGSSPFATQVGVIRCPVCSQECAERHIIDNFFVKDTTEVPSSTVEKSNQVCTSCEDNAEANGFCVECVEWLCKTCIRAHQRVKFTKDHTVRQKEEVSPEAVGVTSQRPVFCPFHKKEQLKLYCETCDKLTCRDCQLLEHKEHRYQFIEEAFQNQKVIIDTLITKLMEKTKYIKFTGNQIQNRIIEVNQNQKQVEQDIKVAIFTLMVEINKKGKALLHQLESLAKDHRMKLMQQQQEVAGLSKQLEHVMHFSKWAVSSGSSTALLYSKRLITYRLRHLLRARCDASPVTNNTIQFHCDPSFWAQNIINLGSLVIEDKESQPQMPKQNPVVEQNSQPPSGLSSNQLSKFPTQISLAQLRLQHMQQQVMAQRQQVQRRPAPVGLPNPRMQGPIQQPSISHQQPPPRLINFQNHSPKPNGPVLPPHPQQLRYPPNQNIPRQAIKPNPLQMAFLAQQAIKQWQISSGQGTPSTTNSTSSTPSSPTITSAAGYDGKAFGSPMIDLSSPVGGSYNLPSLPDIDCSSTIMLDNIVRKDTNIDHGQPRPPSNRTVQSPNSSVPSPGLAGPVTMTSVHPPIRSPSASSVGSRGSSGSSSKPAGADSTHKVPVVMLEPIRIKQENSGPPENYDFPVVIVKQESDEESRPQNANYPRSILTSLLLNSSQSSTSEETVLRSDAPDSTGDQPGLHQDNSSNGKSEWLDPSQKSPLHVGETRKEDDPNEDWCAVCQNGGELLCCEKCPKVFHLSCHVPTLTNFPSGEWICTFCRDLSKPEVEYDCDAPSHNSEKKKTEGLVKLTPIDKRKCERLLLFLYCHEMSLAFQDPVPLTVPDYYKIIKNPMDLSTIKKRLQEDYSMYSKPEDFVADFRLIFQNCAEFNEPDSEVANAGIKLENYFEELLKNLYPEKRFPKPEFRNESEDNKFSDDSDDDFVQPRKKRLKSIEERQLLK
# Sequence of Casein kinase I isoform delta (Homo sapiens) (P48730 whole entry, looked up, canonical isoform): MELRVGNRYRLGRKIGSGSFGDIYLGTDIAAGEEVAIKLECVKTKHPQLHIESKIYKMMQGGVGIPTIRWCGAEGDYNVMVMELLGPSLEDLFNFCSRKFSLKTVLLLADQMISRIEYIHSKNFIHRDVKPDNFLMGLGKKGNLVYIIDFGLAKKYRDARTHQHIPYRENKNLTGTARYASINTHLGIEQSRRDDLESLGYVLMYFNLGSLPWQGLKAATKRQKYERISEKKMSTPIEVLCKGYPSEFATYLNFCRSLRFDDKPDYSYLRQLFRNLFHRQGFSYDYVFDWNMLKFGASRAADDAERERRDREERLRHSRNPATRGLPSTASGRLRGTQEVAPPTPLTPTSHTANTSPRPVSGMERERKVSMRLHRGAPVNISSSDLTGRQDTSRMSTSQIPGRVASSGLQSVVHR
# Sequence of Mitogen-activated protein kinase 1 (Homo sapiens) (P28482 whole entry): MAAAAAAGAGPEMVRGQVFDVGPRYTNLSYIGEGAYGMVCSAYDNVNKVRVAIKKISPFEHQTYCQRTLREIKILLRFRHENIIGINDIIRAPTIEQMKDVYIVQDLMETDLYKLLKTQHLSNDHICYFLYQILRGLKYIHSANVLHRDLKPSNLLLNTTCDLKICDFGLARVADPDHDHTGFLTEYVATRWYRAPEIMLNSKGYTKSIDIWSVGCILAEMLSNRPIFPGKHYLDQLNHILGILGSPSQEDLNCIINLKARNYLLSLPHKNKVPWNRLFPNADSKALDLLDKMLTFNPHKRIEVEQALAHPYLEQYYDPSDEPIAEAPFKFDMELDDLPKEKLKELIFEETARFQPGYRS
# Sequence of Tyrosine-protein kinase ABL1 (Homo sapiens) (P00519 whole entry): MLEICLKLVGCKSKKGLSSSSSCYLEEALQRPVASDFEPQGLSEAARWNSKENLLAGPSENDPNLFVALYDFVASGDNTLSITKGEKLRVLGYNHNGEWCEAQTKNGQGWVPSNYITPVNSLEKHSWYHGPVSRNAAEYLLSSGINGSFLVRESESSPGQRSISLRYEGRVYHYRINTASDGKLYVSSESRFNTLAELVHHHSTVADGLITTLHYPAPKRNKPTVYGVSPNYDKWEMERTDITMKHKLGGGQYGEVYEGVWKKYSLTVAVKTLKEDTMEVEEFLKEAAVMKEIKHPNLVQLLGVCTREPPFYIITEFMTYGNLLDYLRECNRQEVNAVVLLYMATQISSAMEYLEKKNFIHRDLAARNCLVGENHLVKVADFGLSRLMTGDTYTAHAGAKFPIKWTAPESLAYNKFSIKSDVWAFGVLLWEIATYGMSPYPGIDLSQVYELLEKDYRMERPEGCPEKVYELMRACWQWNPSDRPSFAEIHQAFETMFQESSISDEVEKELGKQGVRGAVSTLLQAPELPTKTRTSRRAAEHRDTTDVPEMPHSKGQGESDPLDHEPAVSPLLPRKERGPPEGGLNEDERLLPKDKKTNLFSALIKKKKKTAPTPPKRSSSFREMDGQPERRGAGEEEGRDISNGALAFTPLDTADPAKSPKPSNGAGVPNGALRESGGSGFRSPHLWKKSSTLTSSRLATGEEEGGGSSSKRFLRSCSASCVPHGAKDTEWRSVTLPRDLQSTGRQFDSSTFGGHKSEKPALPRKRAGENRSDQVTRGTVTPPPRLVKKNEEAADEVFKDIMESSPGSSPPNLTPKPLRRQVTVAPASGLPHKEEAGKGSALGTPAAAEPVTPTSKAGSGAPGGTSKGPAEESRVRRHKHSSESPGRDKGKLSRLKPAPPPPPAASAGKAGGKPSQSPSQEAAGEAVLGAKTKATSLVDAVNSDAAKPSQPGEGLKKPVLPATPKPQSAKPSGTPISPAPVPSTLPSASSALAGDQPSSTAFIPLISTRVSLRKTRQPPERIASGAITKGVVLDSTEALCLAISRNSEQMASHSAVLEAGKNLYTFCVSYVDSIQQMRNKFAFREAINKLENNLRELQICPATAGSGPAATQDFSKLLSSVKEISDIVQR
# Sequence of Glycogen synthase kinase-3 beta (Homo sapiens) (P49841 whole entry, looked up): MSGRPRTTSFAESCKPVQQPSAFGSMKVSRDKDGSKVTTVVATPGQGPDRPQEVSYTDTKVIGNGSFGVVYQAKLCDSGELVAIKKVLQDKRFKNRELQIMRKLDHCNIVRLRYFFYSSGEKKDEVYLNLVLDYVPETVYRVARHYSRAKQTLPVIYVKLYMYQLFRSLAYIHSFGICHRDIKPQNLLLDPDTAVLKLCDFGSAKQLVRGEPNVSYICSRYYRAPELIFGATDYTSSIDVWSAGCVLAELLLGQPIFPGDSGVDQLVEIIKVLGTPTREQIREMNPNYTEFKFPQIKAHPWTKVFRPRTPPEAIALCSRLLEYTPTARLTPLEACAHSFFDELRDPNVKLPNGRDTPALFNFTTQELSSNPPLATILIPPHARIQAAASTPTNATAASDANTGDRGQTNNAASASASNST
Compound,ΔTm [1],ΔTm [2],ΔTm [3],ΔTm [4],ΔTm [5],ΔTm [6],ΔTm [7]
CCN1C(=O)C(c2cccc(C(=O)O)c2)C(=O)N(c2ccccc2)c2cc(C(F)(F)F)ccc21 (stereo not given),-0.5 °C,-0.13 °C,0.29 °C,-1.43 °C,0.17 °C,-0.25 °C,0.23 °C
Cc1nnc2n1-c1sc(CCC(=O)N3CCOCC3)cc1C(c1ccccc1Cl)=NC2,0.15 °C,0.99 °C,0.34 °C,-0.2 °C,0.13 °C,0.01 °C,0.29 °C
C=CC(=O)Nc1cc(-c2nn(C3CCC(N4CCN(C(C)=O)CC4)CC3)c3ncnc(N)c23)ccc1Oc1ccccc1 (stereo not given),0.84 °C,0.18 °C,0.89 °C,-1.12 °C,0.34 °C,4.07 °C,-1.68 °C
C[C@H](CCC(=O)O)[C@H]1CC[C@H]2[C@@H]3[C@@H](O)C[C@@H]4C[C@H](O)CC[C@]4(C)[C@H]3CC[C@]12C,0.07 °C,0.52 °C,0.77 °C,-0.56 °C,0.29 °C,-1.74 °C,-2.12 °C
COc1ccc(-n2nc(C(F)(F)F)cc2-c2ccc(Cl)cc2)cc1,0.2 °C,1.23 °C,0.03 °C,-0.24 °C,0.69 °C,-0.08 °C,-0.34 °C
C=C[C@@]12CCc3cc(O)ccc3[C@H]1CC[C@@]1(C)[C@H]2CC[C@@H]1O,0.27 °C,0.21 °C,0.08 °C,1.27 °C,0.21 °C,0 °C,-0.42 °C
Cc1nnc2n1-c1sc3c(c1C(c1ccccc1Cl)=NC2)C[C@@H](C(=O)N1CCOCC1)C3,0.78 °C,0.74 °C,0.17 °C,0.5 °C,0.3 °C,0.11 °C,-0.75 °C
CCC(=O)O[C@@H](OP(=O)(CCCCc1ccccc1)CC(=O)N1C[C@H](C2CCCCC2)C[C@H]1C(=O)O)C(C)C (stereo not given in full),0.01 °C,0.46 °C,-0.25 °C,-0.61 °C,0.22 °C,-1.22 °C,-3.14 °C
O=C(NCCN1CCC2(CC1)C(=O)NCN2c1cccc(F)c1)c1ccc2ccccc2c1,-0.28 °C,0.17 °C,0.58 °C,-0.14 °C,0.08 °C,0.16 °C,0.18 °C
CNc1nc(-c2cc(C(=O)N3CCN(Cc4ccc(Cl)cc4)CC3)c(Cl)cn2)cs1,-0.06 °C,0.89 °C,0.17 °C,0.59 °C,0.23 °C,-0.18 °C,0.39 °C
Clc1ccccc1C(c1ccccc1)(c1ccccc1)n1cccn1,0.43 °C,0.09 °C,-0.01 °C,-0.43 °C,0.22 °C,-0.47 °C,-0.54 °C
COP(=O)(CCC(N)C(=O)O)Oc1cccc(CC(=O)O)c1 (stereo not given),-0.06 °C,0.07 °C,0.36 °C,-0.02 °C,0.13 °C,-0.17 °C,0.32 °C
CCOP(=O)(OCC)C(=Cc1cc(C(C)(C)C)c(O)c(C(C)(C)C)c1)P(=O)(OCC)OCC,-0.09 °C,0.15 °C,0.17 °C,-0.29 °C,0.15 °C,-1.17 °C,-3.9 °C
CCN(CC)CCO[C@H]1CC[C@@]2(C)C(=CC[C@@H]3[C@@H]2CC[C@]2(C)C(=O)CC[C@@H]32)C1,0.26 °C,0.63 °C,-0.08 °C,-0.11 °C,0.35 °C,-0.37 °C,-0.77 °C
CO[C@H](C)CN1CC[C@]2(C)c3cccc(O)c3C[C@H]1C2(C)C,0.1 °C,0.52 °C,0.27 °C,-0.29 °C,-0.17 °C,-0.21 °C,0.19 °C
CO[C@H](C)CN1CC[C@@]2(C)c3ccc(O)cc3C[C@@H]1C2(C)C,0.21 °C,-0.28 °C,0.29 °C,-0.8 °C,0.34 °C,0.3 °C,0.33 °C
Cn1ncc(-c2nc(N[C@H]3CC[C@H](N)CC3)ncc2Cl)c1CC1CC1,0.41 °C,12.7 °C,9.79 °C,9.59 °C,2.41 °C,2.45 °C,-3.6 °C
CN1CCN(C(=O)Cc2ccc(N/C(=C3\C(=O)Nc4cc(Cl)ccc43)c3ccccc3)cc2)CC1,8.52 °C,1.7 °C,1.29 °C,6.21 °C,-0.19 °C,1.19 °C,-2.36 °C
COc1ccc(OC(=O)N(CC(=O)O)Cc2ccc(OCCc3nc(-c4ccccc4)oc3C)cc2)cc1,0.16 °C,-0.27 °C,0.56 °C,-1.96 °C,0.18 °C,-0.93 °C,-4.78 °C
O=C1CCC(N2Cc3cc(CNC(=O)C(F)(F)c4ccc(Cl)cc4)ccc3C2=O)C(=O)N1 (stereo not given),0.53 °C,0.76 °C,0.06 °C,0.18 °C,0.34 °C,-0.46 °C,-0.96 °C
